Read-out in test [1]: TIMP metallopeptidase inhibitor 1 (TIMP1), TIMP1 (gene 7076)
Briefly: BSK_hDFCGF_TIMP1: BioMAP Diversity Plus: hDFCGF Assay for TIMP metallopeptidase inhibitor 1 (TIMP1) Biomarker Activity (AID 2283062). To be noted: primary human foreskin fibroblasts; actives raise or lower the signal. The procedure, abridged:
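Human foreskin fibroblast primary cultures dosed for 24 h; secreted/surface TIMP-1 quantified by ELISA. Bidirectional curve fitting against DMSO baseline; cytotoxicity tracked in parallel cultures by SRB total-protein staining.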

Read-out in test [2]: Monokine induced gamma interferon (MIG), CXCL9 (gene 4283)
Briefly: BSK_hDFCGF_MIG: BioMAP Diversity Plus: hDFCGF Assay for Monokine induced gamma interferon (MIG) Biomarker Activity (AID 2283063). To be noted: primary human foreskin fibroblasts; actives raise or lower the signal. The procedure, abridged:
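MIG/CXCL9 measured by ELISA 24 h after dosing primary human skin fibroblasts. Activity fitted in both directions against DMSO controls. Cytotoxicity was checked in parallel cultures by SRB staining read at 560 nm.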

Read-out in test [3]: Matrix Metallopeptidase 1 (MMP1), MMP1 (gene 4312)
In words: BSK_hDFCGF_MMP1: BioMAP Diversity Plus: hDFCGF Assay for Matrix Metallopeptidase 1 (MMP1) Biomarker Activity (AID 2283064). To be noted: primary human foreskin fibroblasts; actives raise or lower the signal. An outline of the steps:
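hDFCGF primary fibroblasts (human foreskin); chemical added; 24 h; MMP1 by ELISA; bidirectional fit vs DMSO.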

Read-out in test [4]: Vascular cell adhesion molecule 1 (VCAM1), VCAM1 (gene 7412)
In words: BSK_hDFCGF_VCAM1: BioMAP Diversity Plus: hDFCGF Assay for Vascular cell adhesion molecule 1 (VCAM1) Biomarker Activity (AID 2283065). Conditions: primary human foreskin fibroblasts; actives raise or lower the signal. The procedure, abridged: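 Human foreskin fibroblast primary cells dosed with chemical, VCAM-1 measured by ELISA at 24 h. Bidirectional curve fitting relative to DMSO as negative control/baseline.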

Read-out in test [5]: Plasminogen activator inhibitor-1 (PAI1), SERPINE1 (gene 5054)
In words: BSK_hDFCGF_PAI1: BioMAP Diversity Plus: hDFCGF Assay for Plasminogen activator inhibitor-1 (PAI1) Biomarker Activity (AID 2283066). Conditions: primary human foreskin fibroblasts; actives raise or lower the signal. An outline of the steps: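 Human foreskin fibroblast primary cells, 24 h chemical exposure; PAI-1 measured by ELISA. Bidirectional fitting relative to DMSO; parallel cultures stained with SRB for total protein to flag overt cytotoxicity.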

Read-out in test [6]: Intercellular Adhesion Molecule 1 (ICAM1), ICAM1 (gene 3383)
In words: BSK_KF3CT_ICAM1: BioMAP Diversity Plus: KF3CT Assay for Intercellular Adhesion Molecule 1 (ICAM1) Biomarker Activity (AID 2283067). Conditions: primary human keratinocytes with fibroblasts; actives raise or lower the signal. An outline of the steps: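 Human keratinocyte–foreskin fibroblast co-culture was treated for 24 h. Cell-surface ICAM-1 was quantified by ELISA, fitted bidirectionally relative to DMSO. Cytotoxicity was checked in parallel cultures by SRB total-protein staining.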

The nature of test [7]: BSK_KF3CT_SRB: Viability Assessment in the BioMAP Diversity Plus: KF3CT Assay (AID 2283069).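 Note: total protein by sulforhodamine B staining as a cytotoxicity measure; fitted for both signal gain and loss against DMSO baseline.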 Conditions: primary human keratinocytes with fibroblasts. The procedure, abridged:
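Keratinocytes co-cultured with foreskin fibroblasts (human primary); chemical added, 24 h; fix 10% TCA, stain 0.1% SRB, A560. Bidirectional fit vs DMSO.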

Read-out in test [8]: Interleukin-1 alpha (IL1a), IL1A (gene 3552)
In words: BSK_KF3CT_IL1a: BioMAP Diversity Plus: KF3CT Assay for Interleukin-1 alpha (IL1a) Biomarker Activity (AID 2283070). Conditions: primary human keratinocytes with fibroblasts; actives raise or lower the signal. The procedure, abridged: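 Chemicals were dosed onto co-cultured human keratinocytes and foreskin fibroblasts, IL-1a was quantified by ELISA at 24 h, and activity was fitted in both directions relative to DMSO controls.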

Read-out in test [9]: TIMP metallopeptidase inhibitor 2 (TIMP2), TIMP2 (gene 7077)
Briefly: BSK_KF3CT_TIMP2: BioMAP Diversity Plus: KF3CT Assay for TIMP metallopeptidase inhibitor 2 (TIMP2) Biomarker Activity (AID 2283071). Conditions: primary human keratinocytes with fibroblasts; actives raise or lower the signal. An outline of the steps: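 Co-culture of human primary keratinocytes and foreskin fibroblasts, measured 24 h after chemical dosing. TIMP-2 quantified by ELISA and fitted in both directions relative to DMSO. Cytotoxicity checked in parallel cultures by SRB total-protein staining.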

Read-out in test [10]: Transforming growth factor beta 1 (TGFb1), TGFB1 (gene 7040)
In words: BSK_KF3CT_TGFb1: BioMAP Diversity Plus: KF3CT Assay for Transforming growth factor beta 1 (TGFb1) Biomarker Activity (AID 2283072). Conditions: primary human keratinocytes with fibroblasts; actives raise or lower the signal. An outline of the steps: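 Human keratinocyte/foreskin fibroblast co-culture; TGF-b1 measured by ELISA 24 h after dosing, fitted bidirectionally versus DMSO. Cytotoxicity checked in parallel cultures by total protein (SRB staining, 560 nm).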

Read-out in test [11]: C-C motif chemokine 2 (Homo sapiens) (UniProt P13500)
In words: BSK_KF3CT_MCP1: BioMAP Diversity Plus: KF3CT Assay for Monocyte Chemoattractant Protein 1 (MCP1/CCL2) Biomarker Activity (AID 2283073). Conditions: primary human keratinocytes with fibroblasts; actives raise or lower the signal. An outline of the steps:
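Human keratinocyte–foreskin fibroblast co-culture; MCP-1 measured by ELISA 24 h after dosing. Bidirectional fit vs DMSO; cytotoxicity tracked by SRB total protein in parallel cultures.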

Read-out in test [12]: Matrix Metallopeptidase 9 (MMP9), MMP9 (gene 4318)
In words: BSK_KF3CT_MMP9: BioMAP Diversity Plus: KF3CT Assay for Matrix Metallopeptidase 9 (MMP9) Biomarker Activity (AID 2283074).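 For AC50: MMP9 protein level quantified by ELISA in the co-culture.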 To be noted: primary human keratinocytes with fibroblasts; actives raise or lower the signal. The procedure, abridged: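 Human keratinocyte/foreskin fibroblast co-culture; compound added; 24 h; MMP-9 by ELISA; bidirectional fit vs DMSO baseline.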

Read-out in test [13]: urokinase plasminogen activator (uPA), PLAU (gene 5328)
Briefly: BSK_KF3CT_uPA: BioMAP Diversity Plus: KF3CT Assay for urokinase plasminogen activator (uPA) Biomarker Activity (AID 2283075). To be noted: primary human keratinocytes with fibroblasts; actives raise or lower the signal. An outline of the steps:
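ELISA readout of uPA, analyzed for signal gain or loss relative to DMSO, from a human primary keratinocyte–foreskin fibroblast co-culture measured 24 h after chemical treatment.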

Read-out in the next test: CD40, CD40 (gene 958)
In words: BSK_LPS_CD40: BioMAP Diversity Plus: LPS Assay for CD40 Biomarker Activity (AID 2283076). To be noted: primary human HUVEC with PBMC; actives raise or lower the signal. The procedure, abridged:
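HUVEC plus PBMC co-culture stimulated with LPS; CD40 quantified by ELISA 24 h after compound dosing. Fitting was bidirectional relative to DMSO. SRB staining of parallel cultures flagged overt cytotoxicity.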

Read-out in test [14]: E-selectin (Homo sapiens) (UniProt P16581)
In words: BSK_LPS_Eselectin: BioMAP Diversity Plus: LPS Assay for Eselectin Biomarker Activity (AID 2283077). Conditions: primary human HUVEC with PBMC; actives raise or lower the signal. An outline of the steps:
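Human umbilical vein endothelial cells co-cultured with PBMC under LPS stimulation; cell-surface E-selectin measured by ELISA 24 h after dosing. Change in either direction versus DMSO, with SRB total-protein staining in parallel cultures for cytotoxicity.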

Read-out in test [15]: Interleukin-8 (IL8), CXCL8 (gene 3576)
Briefly: BSK_LPS_IL8: BioMAP Diversity Plus: LPS Assay for Interleukin-8 (IL8) Biomarker Activity (AID 2283078). To be noted: primary human HUVEC with PBMC; actives raise or lower the signal. The procedure, abridged:
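Human umbilical vein endothelial cells co-cultured with PBMC, LPS-stimulated, exposed to compound for 24 h. IL-8 quantified by ELISA; fitted in both directions against DMSO, with SRB total-protein staining of parallel cultures for cytotoxicity.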

The nature of test [16]: BSK_LPS_SRB: Viability Assessment in the BioMAP Diversity Plus: LPS Assay (AID 2283079).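 Note: total protein by sulforhodamine B absorbance as a cytotoxicity measure; measured one day after compound addition; fitted in both directions against DMSO so loss or gain of signal counts.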 Conditions: primary human HUVEC with PBMC. The procedure, abridged: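 Co-culture of human umbilical vein endothelial cells and PBMC, read 24 h after dosing. Total protein by 0.1% SRB staining after 10% TCA fixation, absorbance at 560 nm; bidirectional fit against DMSO.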
Read-out in test [17]: Interleukin-1 alpha (IL1a), IL1A (gene 3552)
In words: BSK_LPS_IL1a: BioMAP Diversity Plus: LPS Assay for Interleukin-1 alpha (IL1a) Biomarker Activity (AID 2283080). To be noted: primary human HUVEC with PBMC; actives raise or lower the signal. An outline of the steps:
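Human umbilical vein endothelial cells co-cultured with PBMC and stimulated with LPS; IL-1a measured by ELISA 24 h after dosing. Bidirectional fitting against DMSO; cytotoxicity checked by SRB staining in parallel cultures.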

Read-out in test [18]: Monocyte Chemoattractant Protein-1 (MCP1), CCL2 (gene 6347)
Briefly: BSK_LPS_MCP1: BioMAP Diversity Plus: LPS Assay for Monocyte Chemoattractant Protein-1 (MCP1) Biomarker Activity (AID 2283081). Conditions: primary human HUVEC with PBMC; actives raise or lower the signal. An outline of the steps:
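Human umbilical vein endothelial cells co-cultured with PBMC, LPS-stimulated; secreted MCP-1 measured by ELISA 24 h after compound addition. Bidirectional curve fitting against DMSO baseline; SRB total-protein staining in parallel cultures for cytotoxicity.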

Read-out in test [19]: Interferon-gamma inducible Protein 10 (IP10), CXCL10 (gene 3627)
Briefly: BSK_KF3CT_IP10: BioMAP Diversity Plus: KF3CT Assay for Interferon-gamma inducible Protein 10 (IP10) Biomarker Activity (AID 2283068). To be noted: primary human keratinocytes with fibroblasts; actives raise or lower the signal. The procedure, abridged:
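Human keratinocyte plus foreskin fibroblast primary co-culture exposed to test chemical for 24 h; IP-10 measured by ELISA. Concentration-response fitted bidirectionally against DMSO control as baseline.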

As usually defined, the AC50 is the midpoint of the concentration-response curve, whichever way the signal moves.

Active and inactive are the calls of the source. Rule for the calls: active = hit-call score of the fitted dose curve at least 0.9, where 1 is the maximum; inactive = score below 0.9.

E-selectin (Homo sapiens), sequence (P16581 whole entry, looked up): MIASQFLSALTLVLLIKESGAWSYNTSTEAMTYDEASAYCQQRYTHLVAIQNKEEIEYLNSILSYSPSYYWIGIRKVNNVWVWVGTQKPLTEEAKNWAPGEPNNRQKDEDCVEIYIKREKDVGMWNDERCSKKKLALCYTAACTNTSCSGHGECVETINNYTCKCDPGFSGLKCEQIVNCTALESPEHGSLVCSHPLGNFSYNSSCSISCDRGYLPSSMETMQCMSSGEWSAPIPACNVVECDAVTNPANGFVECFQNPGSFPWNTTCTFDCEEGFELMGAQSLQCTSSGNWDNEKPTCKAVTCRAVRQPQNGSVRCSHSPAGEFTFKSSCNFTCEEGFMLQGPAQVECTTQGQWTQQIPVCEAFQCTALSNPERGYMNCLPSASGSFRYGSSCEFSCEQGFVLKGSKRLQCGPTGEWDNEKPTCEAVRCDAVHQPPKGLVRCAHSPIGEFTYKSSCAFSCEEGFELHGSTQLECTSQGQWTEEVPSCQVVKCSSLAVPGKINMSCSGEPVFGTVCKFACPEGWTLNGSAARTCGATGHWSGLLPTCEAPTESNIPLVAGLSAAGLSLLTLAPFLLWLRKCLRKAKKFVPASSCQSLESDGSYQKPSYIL

Consider `Cc1ccc(N)c(N)c1`, for which the result in [1], in [3], in test [4], in test [5], in test [6] and in test [7] was inactive. Further, the outcome was “inactive” in test [8]; “inactive” in test [9]; “inactive” in test [10]; “inactive” in test [11]; “inactive” in [13]; “inactive” with CD40, CD40 (gene 958). For the same molecule, the outcome in test [14], in test [15], in test [16], in [17] and in [18] was inactive. Further, the AC50 in test [2] is 3.65 µM (active); in test [12] it was 9.74 µM (active).

Take `CN(C)c1ccc(C(=O)c2ccc(N(C)C)cc2)cc1`: the result in test [1], in [2], in test [3], in test [4], in [6] and in test [19] was inactive. For the same molecule, the outcome in [7], in test [8], in test [9], in [11], in test [12] and in [13] was inactive. For the same molecule, the result in [14], in [17] and in [18] was inactive. In addition, the AC50 in test [10] was 5.11 µM (active); with CD40, CD40 (gene 958), 17 µM (active); in test [15] it was 6.12 µM (active); in test [16], 13.4 µM (active).

For the molecule `O=C(N[C@H](c1ccccc1)[C@@H]1CN2CCC1CC2)c1c(Cl)ccc(C(F)(F)F)c1Cl`, the outcome in test [1], in [2], in test [3], in test [4], in test [5] and in [11] was inactive. Also, the outcome in test [14], in test [17] and in test [18] was inactive. Also, the AC50 in test [6] was 49.6 µM (active); in test [19], 49 µM (active); in [7], 44.6 µM (active); in test [8], 47.9 µM (active); in [10] it was 48.7 µM (active); in test [12], 41.7 µM (active). The AC50 in test [13] was 42.7 µM (active); with CD40, CD40 (gene 958) it was 19.5 µM (active); in test [15] it was 7.76 µM (active); in test [16], 29.7 µM (active).

Consider `CC(C)N(Cc1ccccc1)C(=O)C(C)(C)C`, for which the result in [1], in test [2], in [3], in test [4], in test [6] and in test [19] was inactive. Moreover, the outcome in test [7], in test [8], in test [9], in [10], in test [11] and in [12] was inactive. The outcome in test [13] was “inactive”; in the test with CD40, CD40 (gene 958) it was “inactive”; in test [14] it was “inactive”; in test [15] it was “inactive”; in [16], “inactive”; in test [17] it was “inactive”. In addition, the outcome in test [18] was inactive.

For the origin of these results see PubChem BioAssay (EPA / NIEHS).
